Screening results from PubChem BioAssay.
A selection: hits, their analogues and other compounds. The true share with any hit is near 21%.
Shiga inhibitor = blocks Shiga toxin action in Vero cells; Vero cells, Shiga toxin protein synthesis inhibition reporter; inhibition, % at 38.7 µM; 290,000 compounds, 9.2% hits; in the data active = inhibition mostly above about 28%, no sharp cut-off; inactive = mostly below about 43%; also: 0% is about no effect
NS1 inh = influenza NS1 inhibition; Potency, µM (top dose mostly 46.1 µM), for the others: at the top dose activity, positive = more growth; 270,000 compounds, 0.4% hits; AID 2326; also: potency is read from the fitted curve at half-maximal effect; actives are rising curves; nearly all actives have a fitted effect of over 50% in size
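Read-out: OD600 growth recovery of NS1-expressing budding yeast. Cells grown overnight at 30C in -URA glucose medium, washed, resuspended and diluted 1:100 in 2% galactose assay medium, pH 6.0. Same strain lacking NS1 served as positive control.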
SARS PLpro yeast = SARS-CoV PLP inhibition in yeast; 330,000 compounds, 0.19% hits; S. cerevisiae expressing SARS-CoV PLpro, growth rescue; AID 485353; Potency, µM (series often up to 32.9 µM), for the others: at the top dose activity, positive = growth rescue, most hits filed as activators; also: potency is read from the fitted curve at half-maximal effect; 0% is about no effect; nearly all actives have a fitted effect of over 55% in size
Pf growth 48h = P. falciparum growth inhibition at 48 hours (one generation). 310,000 compounds, 5.9% hits. Potency, µM (series often up to 28.7 µM), for the others: at the top dose activity change, negative = inhibition, most hits filed as inhibitors. P. falciparum luciferase growth in erythrocytes, 48 h; active = well fitted inhibition curve with a large enough effect; inconclusive = small, poorly fitted or top-dose-only effect, or another doubt; inactive = no such curve, though single readings can be large or run the other way; also: potency is read from the fitted curve at half-maximal effect; % is scaled to controls: 0 for no effect and ±100 for the full control effect
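Firefly luciferase activity from engineered P. falciparum reports growth; inhibitors lower the luminescent signal. Cultures contained 2% hematocrit erythrocytes at 0.1% final parasitemia.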
Pf growth 96h = inhibits malaria parasite growth, 96 h; Potency, µM (highest dose often 28.7 µM), for inactives: top-dose activity change, negative = inhibition, hits mostly inhibitors; 320,000 compounds, 6.9% hits; P. falciparum luciferase reporter growth, 96 h; active = well fitted inhibition curve with a large enough effect; inconclusive = small, poorly fitted or top-dose-only effect, or another doubt; inactive = no such curve, though single readings can be large or run the other way; also: potency is read from the fitted curve at half-maximal effect; % is scaled to controls: 0 for no effect and ±100 for the full control effect
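Two parasite generations (96 h, 37 C, 5% CO2) of compound exposure in infected erythrocytes (0.05% parasitemia, 2% hematocrit). Luciferase-reporter P. falciparum; decreased luminescence indicates inhibited growth, aimed at apicoplast-acting delayed death.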
Cycloheximide cs = counter-screen hit for Shiga toxin inhibitors, cycloheximide. cell reporter, cycloheximide protein synthesis inhibition counterscreen. max response, %. 300,000 compounds, 12% hits. AID 2314; in the data active = max response mostly above about 13%, no sharp cut-off; inactive = mostly below about 14%; also: read at 38.3 µM for the half of the compounds with a filed dose; 0% is about no effect
The depositor's hits bear a star; i = inactive; ? = inconclusive; / = not tested or not shown; + = active, no number. Unless noted, calls follow the shape of the full dose curve.

SMILES | Shiga inhibitor | NS1 inh | SARS PLpro yeast | Pf growth 48h | Pf growth 96h | Cycloheximide cs
O=C(/C=C/c1ccc(O)c(O)c1)c1ccccc1O | 72* | -75% | -3% | 25% | 10% | 41*
COc1ccc(C(=O)C(Cc2ccccc2)N(C)C)cc1 (stereo not drawn) | 42* | 0% | 2% | ? | 1.3µM* | 31*
O=C(O)Cn1cnc2sc3c(c2c1=O)CCCC3 | -6 | 0% | 0% | -19% | 40% | -2
CC(=O)c1ccc(S(=O)(=O)Nc2ccc(C(=O)N(C)CC(=O)Nc3cccc(C)c3C)cc2)cc1 | / | / | -15% | ? | ? | /
O=S(=O)(c1ccc2oc(=S)[nH]c2c1)N1CCCCC1 | -9 | 3% | 0% | -6% | 0% | -2
Nc1nc(N)nc(-c2cccc(Cl)c2)n1 | / | / | 1% | 71% | ? | /
O=C1c2cccc(OCC(=O)N3CCCc4ccccc43)c2CCN1Cc1ccc(F)cc1 | 20 | 14% | -11% | ? | 10µM* | 2
C/C=C(\C)C(=O)O[C@@H]([C@H](O)c1cc2ccc(=O)oc2cc1OC)C(C)(C)O | / | / | -2% | 37% | 49% | /
COc1cc(OC)c2c(C)cc(=O)oc2c1C(CCN1CCN(c2ccccc2)CC1)c1ccc2c(c1)OCO2 (stereo not drawn) | -4 | -9% | -3% | 3.3µM* | 2.1µM* | 9
N#Cc1ccc(C[C@@H](NS(=O)(=O)c2ccc(C(=O)O)cc2)C(=O)O)cc1 | -5 | / | -6% | ? | 2% | -3
CC(=O)c1ccc(S(=O)(=O)Nc2cccc(-c3cn4c(n3)SCC4)c2)cc1 | 12 | / | -1% | 3% | ? | 14
CN1c2ccc([N+](=O)[O-])cc2N(C)C1(C)c1ccccc1 (stereo not drawn) | -9 | 12% | 1% | 12µM* | i | -2
CC(=O)N1c2ccc(S(=O)(=O)N3CCC(C(=O)Nc4ccc(C)cn4)CC3)cc2CC1C (stereo not drawn) | -9 | -21% | -5% | ? | ? | -4
CCOC(=O)C(=O)N1CCC(C(=O)OCC)CC1 | 29 | 7% | 1% | -11% | 14% | 28*
Clc1ccc2nc(CN3CCCc4ccccc43)cn2c1 | 56* | -44% | -2% | ? | -9% | 23*
O=C(CNc1ccccc1F)N/N=C/C1CC=CCC1 (stereo not drawn) | 9 | / | -1% | -11% | 22% | -1
Nc1ncnc(SCc2c(F)cccc2Cl)n1 | 22 | -41% | 1% | -11% | 33% | -1
CCCN(CC(=O)Nc1ccccc1OC)C(=O)c1cccc(S(=O)(=O)NCc2ccccc2)c1 | / | / | 2% | ? | 10µM* | /
CCNC(=S)N/N=C(\C)c1ccc2ccccc2c1 | 21 | / | 1% | ? | 0% | 13
COc1cc(CNCc2cc(OC)c(OC)c(OC)c2)cc(OC)c1 | 1 | -10% | 1% | -18% | ? | -3
O=C(c1cc2ccccc2oc1=O)N(Cc1ccccc1)C1CCS(=O)(=O)C1 (stereo not drawn) | + | 2% | -5% | 30% | 151% | 40*
COc1ccc(CNC(=O)COC(=O)CN2C(=O)C3CC=CCC3C2=O)cc1 (stereo not drawn) | / | / | 0% | / | / | /
Brc1ccc(NC(c2ccccc2)c2ccncc2)cc1 (stereo not drawn) | 14 | -1% | -1% | 0% | 7% | 5
O=C(CC1C(=O)NCCN1CC1CCCCC1)NCc1cccc(F)c1F (stereo not drawn) | -26 | -1% | 0% | 7% | -2% | -2
Cc1c(CN2CCc3c([nH]c4ccccc34)C2CC(C)C)cnn1C (stereo not drawn) | -6 | -3% | 3% | -28% | 0% | -3
SMILES | Shiga inhibitor | NS1 inh | SARS PLpro yeast | Pf growth 48h | Pf growth 96h | Cycloheximide cs
O=C(NCCCN1CCOCC1)c1cccnc1SCc1ccccc1Cl | 15 | / | 0% | -20% | 4% | 11
COc1ccc(NC(=O)C(NC(=O)c2ccc(C)cc2)c2ccccc2)cc1 (stereo not drawn) | 49* | -2% | / | ? | ? | 25*
CCCCCNC(=O)c1cc(S(=O)(=O)N2CCCC2)ccc1F | -10 | -11% | 2% | -14% | 12µM* | -5
COCCN(C(=O)COc1ccccc1C#N)c1c(N)n(Cc2ccccc2)c(=O)[nH]c1=O | / | / | 1% | 4% | ? | /
CNC(=O)C1CC(=O)N(CCc2ccc(C)cc2)C1 (stereo not drawn) | 8 | 3% | 1% | 33% | 16% | 1
CCCCCCC(C)n1[nH]c(=O)c2c(C)cc(C)nc21 (stereo not drawn) | 4 | 2% | -1% | -5% | 37% | 1
O=C(N=C1SC2CS(=O)(=O)CC2N1CCc1ccccc1)C1CC1 (stereo not drawn) | 2 | 0% | -4% | 0% | 37% | 3
CC(=O)c1ccc(N2CCN(S(=O)(=O)c3c(C)[nH]c(C)c3C(=O)N3CCCC3)CC2)cc1 | 11 | -15% | -1% | 4% | -45% | 11
Cc1ccc(NC(=O)CCc2c(C)nn(-c3ccc(N4CCOCC4)nn3)c2C)cc1F | 69* | 11% | 6% | 2% | ? | 41*
O=C(CCCCl)Oc1ccc2cc(-c3ccc4ccccc4n3)c(=O)oc2c1 | 9 | 1% | -14% | 29% | 0% | 20*
CC(NC(C)c1ccccc1Cl)C(=O)Nc1cccc(S(=O)(=O)N2CCCCC2)c1 (stereo not drawn) | / | / | -2% | 10µM* | 13µM* | /
Cc1ccc(OS(=O)(=O)c2cn(C)c(=O)n(C)c2=O)cc1C | 25 | 1% | -1% | 15% | 0% | 8
COC(=O)c1nnn(-c2nonc2N)c1CSc1nc2ccccc2s1 | 27 | -12% | 0% | 11% | -5% | 21*
OC(CN1CCCCCC1)CN(c1ccccc1)c1ccccc1 (stereo not drawn) | -15 | 3% | 14% | ? | -20% | -3
CCN(CC)C(=O)CSc1nc2ccccc2c(=O)n1CCC(=O)NCc1ccc(F)cc1 | 9 | 7% | 0% | 9.3µM* | ? | 3
Cc1cccc(/C=N/NC(=O)C(C)Nc2cccc3ccccc23)n1 (stereo not drawn) | 12 | -13% | -11% | / | -3% | 16*
CCNc1nc(-c2ccc(Cl)cc2)cs1 | 81* | -15% | 1% | 272% | / | 52*
Cn1cc(C[C@H](C(=O)O)N2C(=O)c3ccc(C(=O)O)cc3C2=O)c2ccccc21 | 3 | / | 2% | ? | ? | 2
Cc1cc(C)c(NC(=O)NC(=O)c2cccc(F)c2)c(C)n1 | 37 | -3% | 7% | 35% | 158% | 15*
CCn1c(C)c(C(C)=O)c(N2CCN(c3ccccc3)CC2)nc1=S | -5 | 2% | -5% | / | -2% | 8
O=C(O)Cc1c(C(=O)O)[nH]c2ccc(C(=O)O)cc12 | 3 | -2% | 1% | 56% | 16% | 0
